BoNT-A LC inh2 = blocks Botulinum neurotoxin A light chain protease; multiplex microsphere protease substrate cleavage, flow cytometry; inhibition, % at 10 µM; hit rate 0.17% among 360,000; AID 588499
Anthrax LF prot = blocks Bacillus anthracis lethal factor protease | inhibition, % at 10 µM | multiplex microsphere protease cleavage assay, LF | hit rate 0.12% among 360,000
Target sequence (P15917 whole entry, looked up): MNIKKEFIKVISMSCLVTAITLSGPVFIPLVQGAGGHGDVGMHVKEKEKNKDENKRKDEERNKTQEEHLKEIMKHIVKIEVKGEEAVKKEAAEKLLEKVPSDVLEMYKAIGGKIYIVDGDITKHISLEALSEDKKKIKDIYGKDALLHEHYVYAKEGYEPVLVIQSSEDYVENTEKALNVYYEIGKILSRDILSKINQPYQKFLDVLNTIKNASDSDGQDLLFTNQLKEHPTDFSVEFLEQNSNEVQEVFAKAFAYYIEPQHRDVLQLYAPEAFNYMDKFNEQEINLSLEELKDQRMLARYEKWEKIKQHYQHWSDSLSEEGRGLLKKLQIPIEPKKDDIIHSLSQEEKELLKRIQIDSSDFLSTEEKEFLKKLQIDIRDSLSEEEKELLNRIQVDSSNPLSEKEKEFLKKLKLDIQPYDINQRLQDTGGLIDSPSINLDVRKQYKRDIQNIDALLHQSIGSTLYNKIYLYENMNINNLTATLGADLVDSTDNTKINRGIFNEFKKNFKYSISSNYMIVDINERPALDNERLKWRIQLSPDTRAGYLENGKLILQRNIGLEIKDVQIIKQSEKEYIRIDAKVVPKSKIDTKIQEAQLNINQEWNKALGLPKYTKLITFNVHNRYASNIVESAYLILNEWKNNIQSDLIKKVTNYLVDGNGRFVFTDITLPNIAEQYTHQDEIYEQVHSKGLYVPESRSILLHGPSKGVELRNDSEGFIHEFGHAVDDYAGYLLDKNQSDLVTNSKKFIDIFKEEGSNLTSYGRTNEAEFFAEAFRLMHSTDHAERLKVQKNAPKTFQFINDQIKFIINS
Autofluor counter = flagged as autofluorescent in microsphere protease counterscreen. compound autofluorescence counterscreen, microsphere flow cytometry; active compounds read high. hit rate 3.1% among 360,000. fluorescence intensity (no concentration beside the values); in the data active means fluorescence intensity above about 16000; inconclusive means no clear call, values can overlap the other calls
BoNT F protease = blocks Botulinum neurotoxin F light chain protease. Multiplex microsphere protease cleavage assay, flow cytometry. hit rate 0.22% among 360,000. inhibition, % at 10 µM; in the data active means inhibition above about 35%, passing the limit was not always enough; inconclusive means no clear call, values can overlap the other calls
A number is an active result; n = inactive; u = inconclusive. Hits are enriched below; roughly 3.5% of the tested compounds scored in any of these assays. Unless noted, no stated cut-off is given here; in the data, active means inhibition above about 30%; inconclusive means no clear call, values can overlap the other calls; inactive means below that.

SMILES | BoNT-A LC inh2 | Anthrax LF prot | Autofluor counter | BoNT F protease
CCCCC1CC2=C(C(=O)OC(C)(C)O2)C(c2ccc3ccccc3c2)O1 (stereo unspecified) | n | n | n | n
CCc1cc(OCCN2C(=O)NC(C)(C)C2=O)ccc1Cl | n | n | 20493 | n
COc1cccc(-c2cc(C(=O)NCc3ccco3)no2)c1 | n | n | 24153 | n
CSCC[C@H](NC(=O)OC(C)(C)C)c1nnc(SCC=C(C)C)o1 | n | n | 25549 | n
CCc1nc2ccc(C(=O)NCCCN3CCCC3=O)cn2c1N(C)C(=O)C1CCCCC1 | n | n | n | n
Cc1c(Br)cc(-c2nnco2)cc1Br | n | n | 23447 | n
COc1ccc(-c2n[nH]c(C)c2-c2cnn(-c3ccccc3)c2)c(O)c1 | u | n | 19850 | n
COc1ccc2c(=O)c3c(=O)n(Cc4ccco4)c(-c4cc(OC)c(OC)c(OC)c4)nc3oc2c1 | n | n | 16166 | n
CCOC(=O)c1c(C)oc2c1c(C(c1ccccc1)N1CCOCC1)c(O)c1ccccc12 (stereo unspecified) | u | n | 19404 | n
CCOc1c(Cl)cc(CNC(C)(C)CC(C)(C)C)cc1OC | n | n | 21728 | n
Cc1noc(C)c1CSc1ccc2ccccc2n1 | n | n | 20444 | n
COC(=O)[C@]1(CC(C)C)N[C@H](c2ccc(-c3ccc(F)cc3)c(OC)c2)[C@@H]2C(=O)N(C)C(=O)[C@@H]21 | n | n | n | n
Cc1ccc(-n2c(C(C)n3nc(C)c([N+](=O)[O-])c3C)n[nH]c2=S)cc1 (stereo unspecified) | n | n | 19726 | n
COc1ccc(CCN2CC34C=CC(O3)C(C(=O)NCc3ccccc3Cl)C4C2=O)cc1OC (stereo unspecified) | n | n | n | n
COc1ccc(S(=O)(=O)N(C)CC(=O)Nc2cccc(C(C)=O)c2)cc1Cl | n | n | 18037 | n
COc1cccc(-c2cc3nc(NCc4ccccc4F)n(C)c(=O)c3s2)c1 | n | n | n | n
Cc1sc2nc(SCC(=O)C(C)(C)C)n(Cc3ccco3)c(=O)c2c1C | n | n | 22551 | n
O=C(CSCc1ccccc1)NC1CCSC1=O (stereo unspecified) | n | n | 23850 | n
COc1ccc(/C=C2/CCOC2=O)cc1 | n | n | n | n
O=C(NCc1ccco1)c1cc(-c2ccc3c(c2)OCO3)on1 | n | n | 17176 | n
Cc1ccc(C(=O)Nc2ccc(S(=O)(=O)N3CCCC3)cc2)o1 | n | n | n | n
CCN(CC)c1ccc(N=Cc2ccc(N(CC)CC)cc2O)cc1 | u | n | 22151 | n
CN(Cc1ccccn1)C(=O)c1cc(COc2ccc(F)c(F)c2)on1 | n | n | n | n
O=C(Nc1ccc2c(c1)OCCO2)C(c1ccnc2ccccc12)N1CCC(Cc2ccccc2)CC1 (stereo unspecified) | n | n | n | n
CCc1cc2c(=O)c(-c3nc4ccccc4n3C)c(C)oc2cc1OC(C)=O | n | n | n | n
SMILES | BoNT-A LC inh2 | Anthrax LF prot | Autofluor counter | BoNT F protease
CCOC(=O)c1ccc(NC(=O)Cn2nnc(-c3ccccc3)n2)cc1 | n | n | n | u
C/C(=C\c1ccccc1)CN1CCN(c2ccccc2)CC1 | n | n | 21899 | n
COC(=O)C1=CN(Cc2ccc(OC)cc2)C=C(C(=O)OC)C1c1cc(OC)c(OC)c(OC)c1 | n | n | n | 41.1
C[C@H](CO)N1C[C@H](C)[C@@H](CN(C)C(=O)NC2CCCCC2)Oc2ccc(NC(=O)Cc3ccccc3)cc2C1=O | n | n | n | n
CCC(CC)N1CCN(Cc2nc3ccccc3c(=O)n2-c2ccc(F)cc2)CC1 | n | n | n | u
O=C(COc1cc(F)ccc1[N+](=O)[O-])NCC1CCCO1 (stereo unspecified) | n | n | n | n
COc1ccc(CCn2c(=S)[nH]c3ccc(N4CCOCC4)cc3c2=O)cc1OC | n | n | n | n
COc1ccc(-c2cc(=O)oc3cc4occ(C)c4cc23)cc1 | n | n | 22808 | n
Cn1c(SCc2ccc(Cl)cc2Cl)nc(C(F)(F)F)cc1=O | n | n | n | n
Cc1ccc(S(=O)(=O)NC(=O)N2CCCC2)cc1 | n | n | n | n
CCCCCCc1cc2cc(-c3nnc(-c4ccccc4O)o3)c(=O)oc2cc1O | n | n | n | n
Cc1ccc2c(Cl)c(C(=O)NCc3cccnc3)sc2c1 | u | n | 20230 | n
CCNC(=O)C1(C)CCN(Cc2csc(-c3ccccc3)n2)C1 (stereo unspecified) | n | n | n | n
COc1ccc(-c2nnnn2C(C)C)cc1S(=O)(=O)Nc1ccccc1 | n | n | n | n
O=C(Nc1ccccc1N1CCOCC1)c1ccc(N2CCOCC2)c([N+](=O)[O-])c1 | n | n | n | n
CCN=C1S/C(=C\c2ccc(N3CCOCC3)cc2C)C(=O)N1CC | n | n | n | n
COc1ccc(CCNC(=O)c2ccc(N3CCCC3=O)cc2)cc1OC | n | n | 21331 | n
Cc1cccc(NC(=O)c2cc(-c3cc(C)ccc3O)n[nH]2)c1 | n | n | n | n
Cc1cccc(C(=O)NNC2=CC(=O)CC(C)(C)C2)c1O | n | n | n | n
COCCCn1c(=S)[nH]c2ccc(N3CCOCC3)cc2c1=O | n | n | 18662 | n
COc1ccccc1Cc1c(-c2ccc(C#N)cc2)nc2c(C)cc(Br)cn12 | n | n | n | n
O=C(COc1ccccc1)n1nc(-c2ccc(Cl)cc2)nc1NCc1ccco1 | n | n | 21640 | n
Cc1cccc(-c2cnc(C(O)c3ccc(Cl)cc3C)[nH]2)c1 (stereo unspecified) | n | n | n | n
O=C(Oc1c(Cl)cc(Cl)c2cccnc12)N1CCCCC1 | u | n | 21476 | n
Cc1onc(-c2ccccc2)c1C(=O)OCC(=O)c1ccc(F)cc1 | n | n | n | n
SMILES | BoNT-A LC inh2 | Anthrax LF prot | Autofluor counter | BoNT F protease
CCOc1ccc(-n2c(SCC(=O)Nc3ccc4c(c3)OCO4)nc3ccccc3c2=O)cc1 | n | n | n | n
CCc1nc(N)c(C#N)c(-c2cccnc2)c1C | n | n | 17121 | n
CN(C(=O)COC(=O)C1CCN(S(=O)(=O)c2cccs2)CC1)C1CCS(=O)(=O)C1 (stereo unspecified) | u | n | 20892 | n
c1ccc(NCCC2OCC3(CO2)COC(CCNc2ccccc2)OC3)cc1 (stereo unspecified) | n | n | n | n
CC(=O)Nc1nonc1C(=O)N1CCC(C)CC1 | n | n | 20925 | n
c1ccc(Cc2nn3c(Cn4nnc5ccccc54)nnc3s2)cc1 | u | n | 22542 | n
c1ccc(CSc2cc3ccccc3[nH]2)cc1 | n | n | n | n
Cc1ccc(NNC(=O)c2c(C)noc2C)cc1Cl | u | n | n | u
Cc1sc(NC(=O)c2ccc(Cl)s2)c(C(N)=O)c1C | n | n | 16138 | n
CCCCN(C(=O)c1ccc(S(=O)(=O)N(C)c2ccccc2)cc1)c1c(N)n(CCC)c(=O)[nH]c1=O | n | n | n | n
CCN(CC)CCNC(=O)c1c(C)oc2cc(Br)c(OC)cc12 | n | n | 21610 | n
CSc1ccccc1C(=O)NCCOc1ccccc1C | n | n | n | n
CCn1c(=O)c2ccccc2n2c(SCC(=O)N3CCCc4ccccc43)nnc12 | n | n | 24095 | n
CC(NC(=O)c1cc(-c2cccs2)on1)c1ccccc1 (stereo unspecified) | u | n | 16362 | n
OC(c1cccnc1)c1nc(-c2ccc3c(c2)OCO3)cs1 (stereo unspecified) | n | n | n | n
CCOC(=O)CSc1nc2c(c(=O)[nH]c(=O)n2C)n1CCCc1ccccc1 | n | n | 22767 | n
CC(=O)C1=C(O)C(=O)N(CCN(C)C)C1c1ccc(Cl)cc1 (stereo unspecified) | n | n | 20540 | n
CCC(CO)NCc1ccc(Br)cc1 (stereo unspecified) | n | n | n | n

Source: PubChem BioAssay
